PubChem BioAssay (Tox21)
Results filed as inconclusive are left out. The source made the active and inactive calls. Unless noted, the call rests on the fitted dose curve; in most records, active means well fitted curve in the direction sought with a large enough effect in the repeat runs; inconclusive means weak or mixed curves; inactive means no such curve, though single readings can be large; an effect the other way counts as inactive or inconclusive.

Tests used:
[1] = target: Peroxisome proliferator-activated receptor delta (Homo sapiens) (UniProt Q03181); test: qHTS assay to identify small molecule agonists of the peroxisome proliferator-activated receptor delta (PPARd) signaling pathway (AID 743212; calls by dose curve)
Method in brief: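 GeneBLAzer PPARd UAS-bla HEK293H cells (beta-lactamase reporter under UAS control), plated and rested 5 h at 37 C, then exposed to compounds in DMSO at 37 C; LiveBLAzer B/G FRET substrate added, 2 h room temperature, fluorescence read.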

[2] = qHTS assay to identify small molecule agonists of the farnesoid-X-receptor (FXR) signaling pathway - cell viability counter screen (AID 743218); further: nearly all actives have a fitted effect of over 45% in size; further: potency means the concentration at half of the fitted maximal effect
Method in brief: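 In GeneBLAzer FXR-UAS-bla HEK 293T cells, compounds act for 16 h at 37 C. Cell viability is then scored in the reporter wells by CellTiter-Glo, 30 min at RT, luminescence.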

[3] = qHTS assay to identify small molecule agonists of the vitamin D receptor (VDR) signaling pathway - cell viability counter screen (AID 743224); further: nearly all actives have a fitted effect of over 50% in size; further: potency means the concentration at half of the fitted maximal effect
Method in brief: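 VDR-bla cell line, quantitative HTS format; 16 h compound incubation (37C, 5% CO2); ATP-based CellTiter-Glo luminescence measured in the reporter assay wells.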

[4] = qHTS assay to identify small molecule agonists of the endoplasmic reticulum stress response signaling pathway (AID 1159516; active means well fitted activation curve with a large enough effect in the signal ratio in the repeat runs, not every such curve was filed as active; the % refers to the signal ratio)
Method in brief: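 ER stress element reporter (bla) in HeLa. 1,500 cells/well, overnight attachment; 5 hr compound; 2 hr RT substrate; dual-emission fluorescence.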

[5] = qHTS assay to identify small molecule agonists of the endoplasmic reticulum stress response signaling pathway - cell viability counter screen (AID 1159517; calls by dose curve; further: nearly all actives have a fitted effect of over 50% in size; further: potency means the concentration at half of the fitted maximal effect)
Method in brief: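 Luminescence readout: CellTiter-Glo, 30 min RT, same wells as the ESRE-bla reporter read. HeLa ESRE-bla, 1,500 cells/well, o/n 37 C; cpd 5 hr 37 C/5% CO2.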

[6] = target: Nuclear receptor ROR-gamma (Homo sapiens) (UniProt P51449); test: qHTS assay to identify small molecule antagonists of the retinoid-related orphan receptor gamma (ROR-gamma) signaling pathway (AID 1159521; further: nearly all actives have a fitted effect of over 50% in size; further: potency means the concentration at half of the fitted maximal effect)
Method in brief: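 Screening format: cell-based luciferase reporter in CHO cells with doxycycline-inducible RORγ. Compound pre-exposure lasts 2 h, doxycycline is 1 uM final, induction runs 16 h at 37 C, and ONE-Glo luminescence is read.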

[7] = qHTS assay to identify small molecule agonists of the AP-1 signaling pathway - cell viability counter screen (AID 1159525; calls by dose curve; further: nearly all actives have a fitted effect of over 55% in size; further: potency means the concentration at half of the fitted maximal effect)
Method in brief: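 ME-180 AP-1-bla, 2500 cells/well, Opti-MEM + 0.5% dialyzed FBS; overnight 37 °C; cpd 15-pt titration, 5 h 37 °C; CellTiter-Glo 30 min RT; luminescence read; normalised to TOAB and DMSO controls.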

[8] = qHTS assay to identify small molecule agonists of the AP-1 signaling pathway (AID 1159526; calls by dose curve)
[9] = target: Retinoic acid receptor RXR-alpha (Homo sapiens) (UniProt P19793); test: qHTS assay to identify small molecule agonists of the RXR signaling pathway (AID 1159527; calls by dose curve; further: nearly all actives have a fitted effect of over 35% in size; further: potency means the concentration at half of the fitted maximal effect)
Method in brief: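 Fluorescence ratio readout (460 vs 530 nm) from GeneBLAzer RXR-alpha HEK 293T cells after 16 hr compound treatment; cells seeded 5 hr beforehand in low-serum, charcoal-stripped medium.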

[10] = qHTS assay to identify small molecule agonists of the peroxisome proliferator-activated receptor delta (PPARd) signaling pathway - cell viability counter screen (AID 743211); further: nearly all actives have a fitted effect of over 55% in size; further: potency means the concentration at half of the fitted maximal effect
Method in brief: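 Following 5 h plating at 37 C and 5% CO2, PPARd UAS-bla HEK293H cells took up test compounds for 17 h. Viability was quantified by luminescence 30 min after CellTiter-Glo addition at room temperature.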

[11] = qHTS assay to identify small molecule antagonists of the peroxisome proliferator-activated receptor delta (PPARd) signaling pathway - cell viability counter screen (AID 743213); further: nearly all actives have a fitted effect of over 50% in size; further: potency means the concentration at half of the fitted maximal effect
Method in brief: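 Luminescence from CellTiter-Glo, added after the bla read and incubated 30 min at room temperature, gives viability of HEK293H PPARd-bla cells exposed to compounds for 17 h at 37 C with 300 nM L165041.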

[12] = target: Peroxisome proliferator-activated receptor delta (Homo sapiens) (UniProt Q03181); test: qHTS assay to identify small molecule antagonists of the peroxisome proliferator-activated receptor delta (PPARd) signaling pathway (AID 743215; active means well fitted inhibition curve with a large enough effect in the signal ratio in the repeat runs, not every such curve was filed as active; the % refers to the signal ratio;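 further: cells stimulated with agonist L165041 at 300 nM final during compound exposure; series mostly up to about 62 µM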)
Method in brief: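 Antagonist-mode beta-lactamase reporter screen: HEK293H cells with UAS-bla under PPARd control, stimulated by 300 nM L165041 (final) alongside test compound for 17 h at 37 C, then FRET fluorescence after 2 h substrate incubation.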

[13] = target: Bile acid receptor (Homo sapiens) (UniProt Q96RI1); test: qHTS assay to identify small molecule agonists of the farnesoid-X-receptor (FXR) signaling pathway (AID 743220; active means well fitted activation curve with a large enough effect in the signal ratio in the repeat runs, not every such curve was filed as active; the % refers to the signal ratio)
Method in brief: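 Beta-lactamase reporter under UAS control in GeneBLAzer FXR HEK 293T cells (5000/well) measured with LiveBLAzer FRET substrate after 2 h at room temperature. Compound exposure lasted 16 h at 37C.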

[14] = qHTS assay to identify small molecule antagonists of the farnesoid-X-receptor (FXR) signaling pathway - cell viability counter screen (AID 743221; active means well fitted cell-killing curve with a large enough effect in the repeat runs, not every such curve was filed as active; further: nearly all actives have a fitted effect of over 50% in size; further: potency means the concentration at half of the fitted maximal effect)
Method in brief: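 Compound effects on cell number were measured as CellTiter-Glo luminescence in HEK 293T cells expressing FXR-UAS-bla, after 16 h at 37 C with 50 uM CDCA (final).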

[15] = target: Vitamin D3 receptor (Homo sapiens) (UniProt P11473); test: qHTS assay to identify small molecule antagonists of the vitamin D receptor (VDR) signaling pathway (AID 743223; active means well fitted inhibition curve with a large enough effect in the signal ratio in the repeat runs, not every such curve was filed as active; the % refers to the signal ratio)
Method in brief: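 Beta-lactamase activity in VDR-bla cells is measured by FRET substrate fluorescence (2 h, room temperature) after cells spend 16 h at 37C with test compound and 3 nM final 1alpha,25-dihydroxyvitamin D3.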

[16] = qHTS assay to identify small molecule antagonists of the vitamin D receptor (VDR) signaling pathway - cell viability counter screen (AID 743225); further: nearly all actives have a fitted effect of over 50% in size; further: potency means the concentration at half of the fitted maximal effect
Method in brief: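 In this counter screen, VDR-bla HEK 293T cells receive test compound plus 3 nM final calcitriol for 16 h at 37C. Room-temperature steps of 2 h with the beta-lactamase substrate, then 30 min with CellTiter-Glo, precede the luminescence read.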

[17] = qHTS assay to identify small molecule antagonists of the retinoid-related orphan receptor gamma (ROR-gamma) signaling pathway - cell viability counter screen (AID 1159520); further: nearly all actives have a fitted effect of over 50% in size; further: potency means the concentration at half of the fitted maximal effect
Method in brief: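 Tet-on ROR gamma CHO cells (1,000/well) were plated 4 hr, given compounds in DMSO for 2 hr at 37 C, then induced with 1 uM final doxycycline for 16 hr. Viability was read as ATP by CellTiter-Glo luminescence after 30 min.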

[18] = target: Vitamin D3 receptor (Homo sapiens) (UniProt P11473); test: qHTS assay to identify small molecule agonists of the vitamin D receptor (VDR) signaling pathway (AID 743222; calls by dose curve)
Method in brief: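 Agonist activity measured in VDR-bla reporter cells. Exposure 16 h, 37C, 5% CO2; detection by B/G FRET substrate, 2 h RT.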

Measured: Potency

Vitamin D3 receptor (Homo sapiens), sequence (P11473 whole entry, looked up): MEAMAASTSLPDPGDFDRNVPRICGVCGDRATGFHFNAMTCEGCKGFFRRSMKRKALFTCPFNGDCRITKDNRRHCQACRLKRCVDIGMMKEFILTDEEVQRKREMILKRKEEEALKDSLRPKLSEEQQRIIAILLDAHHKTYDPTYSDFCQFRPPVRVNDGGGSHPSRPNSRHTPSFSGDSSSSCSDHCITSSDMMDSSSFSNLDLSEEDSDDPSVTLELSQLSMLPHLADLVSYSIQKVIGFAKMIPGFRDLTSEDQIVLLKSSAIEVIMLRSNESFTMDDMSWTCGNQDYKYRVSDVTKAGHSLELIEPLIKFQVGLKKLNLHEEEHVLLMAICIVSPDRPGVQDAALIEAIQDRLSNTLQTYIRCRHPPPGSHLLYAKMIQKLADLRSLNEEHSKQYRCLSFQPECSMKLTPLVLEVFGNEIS
Bile acid receptor (Homo sapiens), sequence (Q96RI1 whole entry, looked up): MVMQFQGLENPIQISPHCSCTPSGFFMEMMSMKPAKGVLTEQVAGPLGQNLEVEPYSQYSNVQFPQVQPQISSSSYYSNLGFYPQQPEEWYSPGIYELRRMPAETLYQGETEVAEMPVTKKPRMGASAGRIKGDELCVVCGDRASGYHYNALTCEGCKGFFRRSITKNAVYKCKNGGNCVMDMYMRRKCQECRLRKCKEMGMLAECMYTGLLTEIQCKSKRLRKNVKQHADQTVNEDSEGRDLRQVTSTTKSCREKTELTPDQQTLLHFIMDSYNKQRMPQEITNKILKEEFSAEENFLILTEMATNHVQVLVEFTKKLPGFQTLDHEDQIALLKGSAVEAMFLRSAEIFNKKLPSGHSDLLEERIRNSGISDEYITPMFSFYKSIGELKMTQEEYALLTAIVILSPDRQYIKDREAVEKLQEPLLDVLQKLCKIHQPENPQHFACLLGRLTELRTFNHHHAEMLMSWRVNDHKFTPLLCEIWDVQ
Peroxisome proliferator-activated receptor delta (Homo sapiens), sequence (Q03181 whole entry, looked up): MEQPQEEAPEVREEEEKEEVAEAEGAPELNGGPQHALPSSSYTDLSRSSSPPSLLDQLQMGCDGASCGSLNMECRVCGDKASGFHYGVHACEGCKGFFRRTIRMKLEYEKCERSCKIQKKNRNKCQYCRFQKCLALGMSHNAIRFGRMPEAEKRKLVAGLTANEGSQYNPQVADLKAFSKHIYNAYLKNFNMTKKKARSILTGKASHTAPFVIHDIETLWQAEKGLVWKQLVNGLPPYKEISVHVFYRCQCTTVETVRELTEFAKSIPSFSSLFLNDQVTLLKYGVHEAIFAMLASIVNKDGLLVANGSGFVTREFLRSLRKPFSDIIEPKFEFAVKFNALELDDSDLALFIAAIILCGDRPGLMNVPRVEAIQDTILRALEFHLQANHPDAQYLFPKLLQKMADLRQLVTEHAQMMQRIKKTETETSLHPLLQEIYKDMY
Retinoic acid receptor RXR-alpha (Homo sapiens), sequence (P19793 whole entry, looked up): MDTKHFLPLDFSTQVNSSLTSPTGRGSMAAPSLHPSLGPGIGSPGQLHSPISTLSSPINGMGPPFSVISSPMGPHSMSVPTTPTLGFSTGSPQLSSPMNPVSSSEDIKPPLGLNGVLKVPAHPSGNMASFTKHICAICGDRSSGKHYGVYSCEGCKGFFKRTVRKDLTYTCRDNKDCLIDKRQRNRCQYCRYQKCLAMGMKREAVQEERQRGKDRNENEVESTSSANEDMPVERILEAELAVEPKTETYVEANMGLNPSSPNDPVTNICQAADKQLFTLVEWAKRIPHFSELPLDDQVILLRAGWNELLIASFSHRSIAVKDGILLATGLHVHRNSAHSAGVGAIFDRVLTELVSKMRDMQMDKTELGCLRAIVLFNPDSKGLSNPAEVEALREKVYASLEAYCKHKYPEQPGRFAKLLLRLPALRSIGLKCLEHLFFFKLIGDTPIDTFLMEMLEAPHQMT

N#Cc1c[nH]cc1-c1cccc2c1OC(F)(F)O2
inactive: [1] | [2] | [3] | [4] | [5] | [7] | [8]
active: [6] 17200 nM | [9] 1380 nM

N#Cc1ccc(N(CC(N)=O)CC(F)(F)F)cc1C(F)(F)F
not listed: [6] | [18]
inactive: all other assays above

CN1C(=O)[C@@H](NC(=O)c2cc3ccccc3[nH]2)N=C(c2ccccc2)c2ccccc21
not listed: [1] | [4] | [8] | [12] | [13]
inactive: all other assays above

CCc1cccc(C)c1N(C(=O)CCl)[C@@H](C)COC
inactive: [10] | [11] | [2] | [14] | [3] | [4] | [5] | [7] | [8]

CN1CCc2cc3c(cc2C1O)OCO3 (stereo not drawn)
inactive: [10] | [2] | [14] | [3] | [16] | [5] | [17] | [6] | [7] | [8]

Oc1cc(Cl)cc(Cl)c1
not listed: [5] | [12] | [13] | [14]
inactive: all other assays above

[F][Sn]([c]1ccccc1)([c]1ccccc1)[c]1ccccc1
active: [10] 871 nM | [11] 977 nM | [2] 977 nM | [14] 1550 nM | [3] 490 nM | [16] 692 nM | [5] 5490 nM | [17] 864 nM | [6] 273 nM | [7] 7760 nM
inactive: [18]

C[C@@H]1CC2=CC(=O)CC[C@@H]2[C@H]2CC[C@@]3(C)[C@@H](CC[C@]3(C)O)[C@@H]21
not listed: [1] | [6] | [11] | [12]
inactive: all other assays above

CC(C)c1c(CN(C)C(C)Cc2ccccc2)n(C)n(-c2ccccc2)c1=O (stereo not drawn)
active: [11] 13300 nM
not listed: [2] | [6] | [9] | [12] | [14] | [15]
inactive: all other assays above

C=CCBr
not listed: [1] | [6] | [10] | [12] | [15]
inactive: all other assays above

CC(=O)[O][Sn]([c]1ccccc1)([c]1ccccc1)[c]1ccccc1
active: [11] 275 nM | [2] 97.7 nM | [3] 87.1 nM | [5] 13800 nM | [17] 96.9 nM | [6] 24.3 nM | [7] 3890 nM

CCOP(=O)(OCC)Oc1cc(C)nc(C(C)C)n1
not listed: [4] | [15] | [18]
inactive: all other assays above
